Out of some 5,500 compounds screened, about 2,000 (36%) were called active. Inconclusive results (about 18%) are left out. Rule as the data show it: active = normalized growth mostly below about 0.91 (no sharp cut-off); inconclusive = no clear call, values can overlap the other calls; inactive = mostly above about 0.92. This is one part of the list.
Test: chemical genetic growth profiling, strain panel (AID 1159580);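 also: tested at 20 µM; growth read once vehicle control cultures reached saturation at 30 °C; 1 = growth at the plate median or of vehicle wells; lower values mean less growth of the strain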
Settings: growth OD

Measured: normalized growth

O=C(OC[C@H]1O[C@H](OC(=O)c2cc(O)c(O)c(OC(=O)c3cc(O)c(O)c(O)c3)c2)[C@H](OC(=O)c2cc(O)c(O)c(OC(=O)c3cc(O)c(O)c(O)c3)c2)[C@@H](OC(=O)c2cc(O)c(O)c(OC(=O)c3cc(O)c(O)c(O)c3)c2)[C@@H]1OC(=O)c1cc(O)c(O)c(OC(=O)c2cc(O)c(O)c(O)c2)c1)c1cc(O)c(O)c(OC(=O)c2cc(O)c(O)c(O)c2)c1
inactive: S. cerevisiae deletion strains, locus YKR026C, strain gcn3, stronger effect = lower value 1.03 | S. cerevisiae deletion strains, locus YKR091W, strain srl3, stronger effect = lower value 0.968 | S. cerevisiae deletion strains, locus YLL041C, strain sdh2, stronger effect = lower value 0.951 | S. cerevisiae deletion strains, locus YLR113W, strain HOG1, stronger effect = lower value 1.08 | S. cerevisiae deletion strains, locus YMR125W, strain sto1, stronger effect = lower value 1.04 | S. cerevisiae deletion strains, locus YNL183C, strain NPR1, stronger effect = lower value 0.988 | S. cerevisiae deletion strains, locus YNL248C, strain rpa49, stronger effect = lower value 0.922 | S. cerevisiae deletion strains, locus YNR049C, strain mso1, stronger effect = lower value 0.944 | S. cerevisiae deletion strains, locus YOL012C, strain htz1 0.275 | S. cerevisiae deletion strains, locus YOR231W, strain MKK1, stronger effect = lower value 1.04 | S. cerevisiae deletion strains, locus YPL256C, strain CLN2, stronger effect = lower value 1.14
active: S. cerevisiae deletion strains, locus YJR075W, strain HOC1, stronger effect = lower value 0.104 | S. cerevisiae deletion strains, locus YKL009W, strain mrt4, stronger effect = lower value 0.125 | S. cerevisiae deletion strains, locus YKL068W, stronger effect = lower value 0.082 | S. cerevisiae deletion strains, locus YKL085W, strain MDH1 (second series), stronger effect = lower value 0.0765 | S. cerevisiae deletion strains, locus YKL085W, strain MDH1, stronger effect = lower value 0.0765 | S. cerevisiae deletion strains, locus YKL160W, strain elf1, stronger effect = lower value 0.761 | S. cerevisiae deletion strains, locus YKL190W, strain CNB1, stronger effect = lower value 0.0756 | S. cerevisiae deletion strains, locus YKR001C, strain vps1, stronger effect = lower value 0.101 | S. cerevisiae deletion strains, locus YLL001W, strain dnm1, stronger effect = lower value 0.693 | S. cerevisiae deletion strains, locus YLL026W, stronger effect = lower value 0.689 | S. cerevisiae deletion strains, locus YLR027C, strain aat2, stronger effect = lower value 0.82 | S. cerevisiae deletion strains, locus YLR039C, strain RIC1, stronger effect = lower value 0.131 | S. cerevisiae deletion strains, locus YLR058C, strain SHM2, stronger effect = lower value 0.0679 | S. cerevisiae deletion strains, locus YLR102C, strain apc9, stronger effect = lower value 0.0965 | S. cerevisiae deletion strains, locus YLR221C, strain rsa3, stronger effect = lower value 0.785 | S. cerevisiae deletion strains, locus YLR258W, strain gsy2, stronger effect = lower value 0.807 | S. cerevisiae deletion strains, locus YLR262C, strain YPT6 (second series), stronger effect = lower value 0.596 | S. cerevisiae deletion strains, locus YLR262C, strain YPT6, stronger effect = lower value 0.149 | S. cerevisiae deletion strains, locus YLR268W, strain sec22, stronger effect = lower value 0.115 | S. cerevisiae deletion strains, locus YLR320W, strain mms22, stronger effect = lower value 0.777 | S. cerevisiae deletion strains, locus YLR330W, strain CHS5, stronger effect = lower value 0.0805 | S. cerevisiae deletion strains, locus YLR342W, strain FKS1 (second series), stronger effect = lower value 0.119 | S. cerevisiae deletion strains, locus YLR342W, strain FKS1, stronger effect = lower value 0.662 | S. cerevisiae deletion strains, locus YLR357W, strain rsc2, stronger effect = lower value 0.656 | S. cerevisiae deletion strains, locus YLR370C, strain arc18, stronger effect = lower value 0.334 | S. cerevisiae deletion strains, locus YLR371W, strain rom2, stronger effect = lower value 0.0958 | S. cerevisiae deletion strains, locus YLR384C, strain iki3, stronger effect = lower value 0.784 | S. cerevisiae deletion strains, locus YLR418C, strain cdc73, stronger effect = lower value 0.159 | S. cerevisiae deletion strains, locus YML016C, strain PPZ1, stronger effect = lower value 0.0844 | S. cerevisiae deletion strains, locus YML032C, strain rad52, stronger effect = lower value 0.103 | S. cerevisiae deletion strains, locus YML120C, strain ndi1, stronger effect = lower value 0.617 | S. cerevisiae deletion strains, locus YML124C, strain tub3, stronger effect = lower value 0.0933 | S. cerevisiae deletion strains, locus YMR058W, strain fet3, stronger effect = lower value 0.901 | S. cerevisiae deletion strains, locus YMR078C, strain ctf18, stronger effect = lower value 0.106 | S. cerevisiae deletion strains, locus YMR129W, stronger effect = lower value 0.921 | S. cerevisiae deletion strains, locus YMR205C, strain PFK2, stronger effect = lower value 0.721 | S. cerevisiae deletion strains, locus YMR223W, strain ubp8, stronger effect = lower value 0.0998 | S. cerevisiae deletion strains, locus YMR231W, strain pep5, stronger effect = lower value 0.148 | S. cerevisiae deletion strains, locus YMR263W, strain SAP30, stronger effect = lower value 0.0929 | S. cerevisiae deletion strains, locus YMR307W, strain GAS1, stronger effect = lower value 0.175 | S. cerevisiae deletion strains, locus YNL067W, strain RPL9B, stronger effect = lower value 0.0835 | S. cerevisiae deletion strains, locus YNL071W, strain lat1, stronger effect = lower value 0.88 | S. cerevisiae deletion strains, locus YNL128W, strain TEP1, stronger effect = lower value 0.0962 | S. cerevisiae deletion strains, locus YNL153C, strain GIM3, stronger effect = lower value 0.086 | S. cerevisiae deletion strains, locus YNL209W, strain ssb2, stronger effect = lower value 0.363 | S. cerevisiae deletion strains, locus YNL233W, strain BNI4, stronger effect = lower value 0.0934 | S. cerevisiae deletion strains, locus YNL250W, strain rad50, stronger effect = lower value 0.0969 | S. cerevisiae deletion strains, locus YNL271C, strain bni1, stronger effect = lower value 0.0916 | S. cerevisiae deletion strains, locus YNL298W, strain CLA4, stronger effect = lower value 0.0929 | S. cerevisiae deletion strains, locus YNL307C, strain MCK1, stronger effect = lower value 0.102 | S. cerevisiae deletion strains, locus YNL322C, strain KRE1 (second series), stronger effect = lower value 0.853 | S. cerevisiae deletion strains, locus YNL322C, strain KRE1, stronger effect = lower value 0.0735 | S. cerevisiae deletion strains, locus YNR052C, strain pop2, stronger effect = lower value 0.0934 | S. cerevisiae deletion strains, locus YOL006C, strain TOP1, stronger effect = lower value 0.155 | S. cerevisiae deletion strains, locus YOL147C, strain pex11, stronger effect = lower value 0.0861 | S. cerevisiae deletion strains, locus YOR001W, strain rrp6, stronger effect = lower value 0.663 | S. cerevisiae deletion strains, locus YOR061W, strain CKA2, stronger effect = lower value 0.065 | S. cerevisiae deletion strains, locus YOR069W, strain VPS5, stronger effect = lower value 0.0788 | S. cerevisiae deletion strains, locus YOR070C, strain gyp1, stronger effect = lower value 0.404 | S. cerevisiae deletion strains, locus YOR080W, strain dia2, stronger effect = lower value 0.349 | S. cerevisiae deletion strains, locus YOR083W, strain WHI5, stronger effect = lower value 0.695 | S. cerevisiae deletion strains, locus YOR106W, strain vam3, stronger effect = lower value 0.425 | S. cerevisiae deletion strains, locus YOR136W, strain idh2, stronger effect = lower value 0.108 | S. cerevisiae deletion strains, locus YOR144C, strain elg1, stronger effect = lower value 0.0856 | S. cerevisiae deletion strains, locus YOR184W, strain ser1, stronger effect = lower value 0.124 | S. cerevisiae deletion strains, locus YOR265W, strain rbl2, stronger effect = lower value 0.845 | S. cerevisiae deletion strains, locus YOR270C, strain vph1, stronger effect = lower value 0.438 | S. cerevisiae deletion strains, locus YOR290C, strain snf2, stronger effect = lower value 0.169 | S. cerevisiae deletion strains, locus YOR316C, strain cot1, stronger effect = lower value 0.0869 | S. cerevisiae deletion strains, locus YPL051W, strain arl3, stronger effect = lower value 0.565 | S. cerevisiae deletion strains, locus YPL055C, strain LGE1, stronger effect = lower value 0.103 | S. cerevisiae deletion strains, locus YPL078C, strain atp4, stronger effect = lower value 0.582 | S. cerevisiae deletion strains, locus YPL106C, strain sse1, stronger effect = lower value 0.829 | S. cerevisiae deletion strains, locus YPL240C, strain hsp82, stronger effect = lower value 0.889 | S. cerevisiae deletion strains, locus YPL241C, strain CIN2, stronger effect = lower value 0.0787 | S. cerevisiae deletion strains, locus YPR119W, strain clb2, stronger effect = lower value 0.0923 | S. cerevisiae deletion strains, locus YPR141C, strain kar3, stronger effect = lower value 0.096 | S. cerevisiae deletion strains, locus YPR163C, strain tif3, stronger effect = lower value 0.102 | S. cerevisiae deletion strains, locus YPR167C, strain met16, stronger effect = lower value 0.0927 | S. cerevisiae deletion strains, strain wtn01, stronger effect = lower value 0.0926 | S. cerevisiae strains, strain wild type, stronger effect = lower value 0.0831

Reference: PubChem BioAssay AID1159580 (chemical genetic matrix, 2015)
